# Only some compounds are listed: those with a hit (about 4.1% of all), similar ones and a draw of the others.
# hcDAF-12 act = H. contortus DAF-12 activation, primary screen. HEK293 hcDAF-12 lit1-tk-luc reporter, luminescence; 0% DMSO, 100% Δ7-dafachronic acid. activation, % at 6.8 µM. 1.4% of 370,000 active. AID 652067;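 active = activation above the mean of all tested compounds plus 3 SD, cut at about 5.5% in these data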
# DAX1 inh-1 = inhibitors of DAX1 repression of SF-1 activated StAR promoter | HEK293T StAR-luciferase reporter, SF-1/DAX-1 repression relief | 1.1% of 370,000 active | inhibition, % at 6.8 µM | AID 652010;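 active = inhibition above the mean over all tested compounds plus 3 SD, cut at about 3.6% in these data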;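 note: higher inhibition means more luminescence from relief of DAX-1 repression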
# ssDAF-12 act = S. stercoralis DAF-12 activation, primary screen. 1% of 370,000 active. HEK293 ssDAF-12/GRIP1 lit1-tk-luc reporter, luminescence; % of 3 µM dafachronic acid response. activation, % at 6.8 µM. AID 652126;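 active = activation above the mean over all tested compounds plus 3 SD, cut at about 0.9% in these data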
# DAX1 inh-2 = inhibits human nuclear receptor DAX1; inhibition, % at 6.75 µM; AID 504766; 0.99% of 340,000 active; P51843; HEK293 Gal4-DAX1 luciferase reporter, luminescence;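 active = inhibition above the mean over all tested compounds plus 3 SD, cut at about 4.2% in these data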;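 note: inhibition shows as a rise in luminescence from relieved DAX1 repression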
# Target sequence (P51843 207-470 limits assumed): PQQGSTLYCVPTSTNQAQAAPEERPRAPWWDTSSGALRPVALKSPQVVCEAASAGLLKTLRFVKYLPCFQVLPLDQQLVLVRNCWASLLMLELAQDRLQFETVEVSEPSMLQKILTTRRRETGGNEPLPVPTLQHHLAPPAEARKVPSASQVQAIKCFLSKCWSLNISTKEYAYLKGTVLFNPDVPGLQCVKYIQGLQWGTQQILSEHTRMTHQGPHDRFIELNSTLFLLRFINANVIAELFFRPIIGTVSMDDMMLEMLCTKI
# hgDAF12 agonist = agonists of H. glycines DAF-12 nuclear receptor. HEK293 GAL4-hgDAF12 UAS-luciferase reporter, agonist luminescence; normalized to butyrate control. activation, % at 6.8 µM. 1.8% of 370,000 active. AID 687014;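 active = activation above a cutoff set at the mean of all screened compounds plus 3 SD, cut at about 10% in these data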
# DAX1 inh confirm = NR0B1 (human) inhibition, confirmation. shares compounds with DAX1 inh-1. HEK293T StAR-promoter luciferase reporter, SF-1/DAX-1 repression. inhibition, % at 6.8 µM. 87% of 2,400 active. AID 652134;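 active = inhibition above the average of every tested compound plus 3 SD, cut at about 3.8% in these data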;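 note: active compounds raise luminescence by relieving repression of the StAR reporter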
# SF1 AF2mut Luc = nonselective inhibitor or artifact in SF-1 mutant DAX1 counter-screen | 78% of 2,400 active | inhibition, % at 6.8 µM | HEK293 StAR-luciferase, SF-1 AF2 mutant, luminescence | shares compounds with DAX1 inh-1 | AID 652136;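 active = inhibition above the mean of all tested compounds plus 3 SD, cut at about 3% in these data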
# Hits are given with their value; - = inactive; . = no result given.
SMILES,hcDAF-12 act,DAX1 inh-1,ssDAF-12 act,DAX1 inh-2,hgDAF12 agonist,DAX1 inh confirm,SF1 AF2mut Luc
COc1ccc(NS(=O)(=O)c2cccc(C(=O)NCC3(N4CCCCC4)CCCCC3)c2)cc1,-,7.8,-,-,-,10,5.4
CC(C)NC(=O)COc1cccc2ccccc12,-,-,-,-,-,.,.
Cc1ccccc1C1CCCN(C(=O)c2cc(COc3c(F)cccc3F)on2)C1 (stereo unspecified),-,-,-,-,-,.,.
c1ccc(C2=NNC(=NC3CC3)SC2)cc1,-,6.8,-,-,12,5.3,-
C#CCN(C[C@H]1[C@H](OC(=O)NC2CC2)[C@H](OC(=O)NC2CC2)C[C@H]2C(=O)N(c3ccccc3)C(=O)[C@@H]12)S(=O)(=O)c1ccc(C)cc1,-,-,-,-,-,.,.
COc1ccc(-c2oc3cc(O)c(OC)c(O)c3c(=O)c2OC)cc1O,-,7.9,-,-,-,16,-
COCCCNc1ccn2nc(-c3ccccc3)cc2n1,6.3,6.5,1.0,.,-,15,5.0
OC[C@@H]1CC[C@@H](Cc2ccc(-c3ccccc3)cc2)O1,-,5.6,-,-,-,6.7,4.8
Cc1cc(Br)cn2c(Cc3ccccc3C(F)(F)F)c(-c3cccc(Br)c3)nc12,-,-,-,.,-,.,.
O=C1c2ccccc2C(c2nnnn2Cc2ccccc2)N1CCc1ccccc1F (stereo unspecified),-,9.2,-,.,11,-,-
COc1ccc(CNS(=O)(=O)/C=C/c2ccc(F)cc2CNC(=O)OC(C)(C)C)cc1,-,-,-,.,-,.,.
Cc1ccc(C(=O)OCC(=O)N2CCNC2=O)c(C)c1,-,6.9,-,-,-,7.1,5.9
CCOc1ccc(NC(=O)c2ccco2)cc1S(=O)(=O)N1CCCC1,-,5.1,-,-,-,-,-
COC(=O)c1ccc(NC(=O)c2ccc3nccnc3c2)cc1,-,-,-,-,-,.,.
Cc1ccc2nc(N(CCCN(C)C)C(=O)c3ccc4ncsc4c3)sc2c1,-,6.4,-,-,-,11,7.8
CCN(C(=O)[C@@H]1CC(=O)O[C@@H]1c1ccccc1)c1ccccc1,-,-,-,.,-,.,.
Cc1ccnc(NC(=O)c2ccc(S(=O)(=O)N3CCCCCC3)cc2)c1,-,9.2,-,-,-,10,5.1
Cc1ccc(C(=O)NCC(=O)Nc2cc(C)ccn2)cc1,-,4.8,-,-,-,6.8,4.5
Cn1c(Cc2cccs2)nnc1SCC(=O)Nc1ccc2c(c1)OCCO2,-,-,-,.,-,.,.
CC1(c2nnnn2Cc2ccccc2)CCCC(=O)N1Cc1cccs1 (stereo unspecified),-,-,-,.,-,.,.
COc1cc(OC)cc(C(=O)Nc2ccc3c(c2)n(C)c(=O)n3C)c1,-,-,-,-,-,.,.
O=C(CCS(=O)(=O)c1ccccc1)N1CCN(c2ccccc2F)CC1,-,7.0,-,-,13,7.6,3.1
COC(=O)C1=C(C)N(Cc2ccccc2C(F)(F)F)C(=NCc2cc(OC)c(OC)c(OC)c2)NC1c1cccc(F)c1 (stereo unspecified),-,-,-,.,-,.,.
CCCC[C@H]1C2CC(OC(=O)Nc3cccc(C#N)c3)C(C2)[C@H]2CCCCN21 (stereo partly specified),-,-,-,.,-,.,.
O=C(Nc1nnc(C2CC2)s1)c1cncc(Br)c1,-,4.8,-,-,-,5.9,3.9
SMILES,hcDAF-12 act,DAX1 inh-1,ssDAF-12 act,DAX1 inh-2,hgDAF12 agonist,DAX1 inh confirm,SF1 AF2mut Luc
O=C(c1cc([N+](=O)[O-])ccc1N1CCOCC1)N1CCN(c2ccccc2)CC1,-,14,-,-,-,17,-
Clc1ccc(-c2csc(Nc3cccnc3)n2)cc1,-,-,-,-,-,.,.
Cn1cc([C@]2(O)C(=O)Nc3cccc(Cl)c32)c2ccccc21,-,-,-,.,-,.,.
CC[C@@]1(C(=O)OC)N[C@H](CN(C)C(=O)Nc2ccc(C(F)(F)F)cc2)[C@@H]2C(=O)N(Cc3ccccc3)C(=O)[C@@H]21,-,5.3,2.5,-,-,-,-
C=CCN=C1NC(c2ccccc2C(F)(F)F)C(C(=O)OC)=C(C)N1Cc1ccccc1C(F)(F)F (stereo unspecified),-,-,-,.,-,.,.
O=C(Nc1ccc(Br)cc1Cl)c1ccc2c(=O)n3c(nc2c1)CCC3,-,5.1,-,-,-,5.2,2.9
CC(C)n1nnnc1C1c2ccccc2C(=O)N1CCc1c[nH]c2ccccc12 (stereo unspecified),-,5.5,-,.,-,-,-
C/C(=N\NC(=O)c1nn(C)c(C)c1Br)c1ccc(NC(=O)C2CCCC2)cc1,-,8.9,-,-,12,-,-
CCCC(=O)OC[C@H]1CN(C2CCCC2)S(=O)(=O)c2c(Oc3ccccc3)cccc2O1,-,-,-,.,-,.,.
Cc1cccc(C)c1-n1nnnc1C(c1ccccc1OC(F)(F)F)N1CCN(C/C=C/c2ccccc2)CC1 (stereo unspecified),-,4.7,-,.,-,-,-
COc1ccc(S[C@]2(C(=O)N3CCOCC3)CC(=O)N(P(=O)(OC)OC)[C@@H]2c2ccc(OC)cc2)cc1,-,-,-,.,-,.,.
CCOc1cc(C2Nc3ccccc3C(=O)N2c2ccccc2)c(Br)cc1OCC(=O)O (stereo unspecified),-,-,-,-,-,.,.
Cn1c(=O)cc(OCCCC(=O)Nc2cc(-c3ccncc3)ccn2)c2ccccc21,-,.,-,.,-,.,.
O=C(CCNC(=O)c1ccc(Cl)cc1)NCCC1=CCCCC1,-,5.4,-,-,-,5.8,5.8
Cc1ccc(C(=O)N2c3ccccc3CC2C)o1 (stereo unspecified),-,5.4,-,-,13,7.5,6.5
Cc1ccc(S(=O)(=O)Nc2cccc(C(=O)NCC3(N4CCCCC4)CCCCC3)c2)cc1F,-,6.2,-,-,-,4.6,3.8
N#CCCCc1cn(-c2ccc(-c3noc4c3C(=O)N(CC(=O)N3CCOCC3)CC4)cc2)nn1,-,-,-,.,-,.,.
COc1ccc(C(=O)NCCC2=CCCCC2)cc1,5.6,5.5,1.2,-,-,10,-
Cc1ccccc1NC(=O)NCCc1nc2ccccc2[nH]1,-,-,-,-,-,.,.
COc1ccc(C2C(C(=O)N3CCCCC3C)CC(=O)N2c2ccc(OC)cc2)cc1 (stereo unspecified),-,-,-,.,-,.,.
C#CCN(C[C@H]1[C@H](OC(=O)Nc2cccs2)[C@H](OC(=O)Nc2cccs2)C[C@H]2C(=O)N(c3ccccc3)C(=O)[C@@H]12)S(=O)(=O)c1ccc(C)cc1,-,4.6,-,-,-,-,-
CCOC(=O)[C@@]12CCCC=C1N(CCc1ccc(Cl)cc1)C(=O)[C@H]2CC(=O)N1CCC(c2ccccc2)CC1,-,-,-,.,-,.,.
O=C(CNC(=O)c1cccc(S(=O)(=O)N2CCc3ccccc32)c1)Nc1ccc(F)c(F)c1F,-,-,-,-,-,.,.
